Results reported in PubChem BioAssay AID463173 (ICCB-Longwood Screening Facility, Harvard Medical School, 2010).
Among all 52,000 compounds or so, about 1,700 (3.3%) were called active. Many of the other results were omitted from the sample, so actives are more common in it than they were. Unmarked numbers belong to inactive results. Cut-off read from the data, not from the text of the source: active = survival mostly below about 52% (no sharp cut-off); inactive = mostly above about 56%.

Each compound was assayed on Wild type (assay: growth inhibition of S. aureus wild type versus tarO mutant, primary screen, teichoic acid synthesis inhibitors, RN4220, OD600 (AID 463173)). Conditions: S. aureus RN4220 wild type/DeltatarO growth, OD600, 18 h, active compounds read low, screened at 18.75 µg/mL (by protocol).

SMILES | survival
Cc1c(Cl)cccc1NC(=O)c1ccc2snnc2c1 | 106%
COc1ccc(-c2nc(CSCC(=O)NCCc3ccccc3)c(C)o2)cc1 | 95%
CCc1nc2c(cnn2-c2ccc(C)cc2)c(=O)n1Cc1ccccc1 | 22%
CCN(CC)C(=O)CSc1nc2cc3c(cc2c(=O)n1CCCCCC(=O)NCc1ccc(OC)cc1)OCO3 | -3% (active)
COc1ccc(C(=O)N(Cc2cc(OC)c(OC)c(OC)c2)C2CCS(=O)(=O)C2)cc1Cl (centres undefined) | 86%
COc1ccc(OC)c(C2N=C(N)Nc3nc4ccccc4n32)c1 (centres undefined) | 72%
CCc1ccccc1NC(=O)c1cc(S(=O)(=O)NCCc2ccc(OC)c(OC)c2)ccc1F | 0% (active)
O=C(NCc1ccccc1Cl)C1CCN(S(=O)(=O)c2ccc3c(c2)CCCN3C(=O)C2CCC2)CC1 | 80%
CCOC(=O)c1cnc2c(C)c(C)ccc2c1NCCCCCO | 110%
COc1cc2c(c(OC)c1)C(c1cccc(F)c1F)CC(=O)N2 (centres undefined) | 82%
CCN(c1cccc(C)c1)S(=O)(=O)c1cc(Br)cc2c1N(C(C)=O)C(C)C2 (centres undefined) | 75%
Clc1cccc(-n2ncc3c(N4CCCCCC4)ncnc32)c1 | 81%
CCCCNC(=O)CSC1=Nc2ccccc2C2=NC(CCC(=O)NCc3ccccc3OC)C(=O)N12 (centres undefined) | -2% (active)
Cn1c(COc2ccccc2C(C)(C)C)nc2ccccc21 | -17% (active)
O=C(O)c1cccc(NC(=O)c2cccc(S(=O)(=O)Nc3cccc(F)c3)c2)c1 | 169%
Cc1cc(F)ccc1NC(=O)Cn1cc(S(=O)(=O)NC(C)C)c(S(=O)(=O)NC(C)C)c1 | 73%
COc1ccc(CNC(=O)CN2C(=O)CCn3nc(-c4cn(C)c5ccccc45)cc32)cc1 | 80%
CCc1ccccc1NC(=O)Cn1nc2c3cc(F)ccc3n(Cc3cccc(C)c3)cc-2c1=O | 71%
COc1ccc(CCNC(=O)c2ccc3c(c2)N(Cc2cccc(C)c2)C(=O)c2ccccc2S3(=O)=O)cc1OC | 101%
N#Cc1c(C(F)(F)F)cc(-c2cccs2)nc1SCC(=O)Nc1ccc(Cl)cc1 | 78%
CC1CCCN(S(=O)(=O)c2cc3c4c(c2)CC(=O)N4CCC3)C1 (centres undefined) | 81%
COC(=O)C(C)Sc1nc2c([nH]c3ccccc32)c(=O)n1-c1ccc(OC)cc1 (centres undefined) | 75%
COc1ccc(-n2c(-c3ccco3)nc3c(cnn3-c3ccc(Cl)cc3)c2=O)cc1 | 90%
CC1=C(C(=O)Nc2cccc(C)c2C)C2(CCCCC2)OC1=O | 74%

SMILES | survival
Cc1cccc(-c2nc3ccccc3o2)c1 | 119%
CCN(CC)C(=O)c1c(NC(=O)c2cccc(C)c2)sc2c1CCC(C)C2 (centres undefined) | 2% (active)
Cc1ccc2nc(NC(=O)CSc3nccn3Cc3ccc(F)cc3)sc2c1 | 80%
Cc1ccc(CNC(=O)CCC(=O)N2CC3CCCN3c3ccccc32)cc1 (centres undefined) | 82%
Cc1ccc(C)c(NC(=O)CSc2nnc(CNC(=O)c3ccccc3)n2-c2ccccc2)c1 | 63%
Cc1ccc(NC(=O)CN2C(=O)c3ccccc3Sc3ccc(C(=O)N4CCCC4)cc32)cc1 | 64%
O=C(CSc1n[nH]c(-c2ccc(F)cc2)n1)N1CCN(c2ccc(F)cc2)CC1 | -6% (active)
O=S(=O)(c1ccc(F)cc1)N(CC(O)Cn1c2ccccc2c2ccccc21)c1ccccc1 (centres undefined) | 63%
COc1ccc2nc3oc(C(=O)NCc4ccccc4OC)cc3cc2c1 | 88%
COc1ccc(CNC(=O)Cn2ncc3c([nH]c4ccccc43)c2=O)cc1 | 63%
COc1cccc(C(=O)Nc2nc3nc(C)c(Cc4ccccc4)c(=O)n3[nH]2)c1 | 105%
COC(=O)c1sccc1S(=O)(=O)N(CC(=O)NCc1ccccc1)c1ccc(C)c(C)c1 | 14% (active)
CCCCN(CC)C(=O)CSc1c2c(nc3ccc(Cl)cc13)CCCC2 | -2% (active)
CCN(c1ccccc1)S(=O)(=O)c1ccc(NC(=O)c2nc(SC)ncc2Cl)cc1 | 88%
Cc1cc(C(=O)N2CCN(c3ccccc3)CC2)c2c(C)nn(-c3cccc(F)c3)c2n1 | 63%
Cc1cccc(NC(=O)CN2C(=O)C(c3ccc(F)cc3)=NC23CCCCCC3)c1C | 73%
Cc1cc(Nc2ccccc2F)n2nc(-c3ccccc3)nc2n1 | 84%
Cc1ccc(C(=O)N2CCCCC2)cc1NC(=O)c1nsc2ccccc12 | -6% (active)
Cc1ccc(Cl)cc1N1CCN(C(=O)C2CCN(Cc3nc(-c4ccc(Cl)cc4)oc3C)CC2)CC1 | -4% (active)
Oc1ccc(-c2nnc(SCc3ccc(Cl)cc3)o2)cc1 | 112%
Cc1ccc(Sc2ccc(N3CCCC(C(=O)Nc4ccc(Cl)cc4)C3)nn2)cc1 (centres undefined) | 71%
CCOC(=O)c1c(C)oc2c1c(O)c(N=O)c1ccccc12 | 7% (active)
COc1ccc(-n2c(-c3ccc(F)cc3)cn3c4c(=O)n(C)c(=O)n(C)c4nc23)cc1 | 63%
COc1cccc(NC(=O)N(Cc2c[nH]c3ccccc23)C2CCCCCC2)c1 | 63%

SMILES | survival
CCCN1Cc2cccc(C(=O)Nc3ccc(C(C)=O)cc3)c2C1=O | 89%
CCc1ccc(S(=O)(=O)Nc2cc3c(cc2N2CCOCC2)n(C)c(=O)c(=O)n3C)cc1 | 1% (active)
O=C(CCn1nnc(-c2cccs2)n1)NC1CCCCC1 | 115%
COc1ccc(NC(=O)c2ccco2)cc1NC(=O)c1ccc(C)c(C)c1 | 69%
COc1ccccc1CNC(=O)Cn1c(=O)nc(-c2ccccc2)c2ccccc21 | 67%
CCCNC(=O)CCSc1nc(-c2ccc3c(c2)OCO3)cc(C(F)(F)F)n1 | 84%
CCCCN(C(=O)c1cccs1)c1nnc(-c2cc(OC)cc(OC)c2)s1 | 116%
FC(F)(F)c1ccc2c(c1)ncc1c(-c3ccccc3)nn(-c3ccccc3)c12 | 125%
CCN(Cc1ccccc1)c1nc2c(S(=O)(=O)c3ccccc3)nnn2c2ccc(Cl)cc12 | 88%
Clc1cccc(CNc2ncnc3c2nc2n3CCCC2)c1 | 92%
Cc1c(C(=O)OCC2CCCCC2)[nH]c2c1C(=O)CC(c1ccccc1Cl)C2 (centres undefined) | 92%
COc1cccc(CNC(=O)c2ccc3nc(-c4ccccc4)c(-c4ccccc4)nc3c2)c1OC | 71%
COc1ccc2c(C)cc(SCC(=O)Nc3nsc(-c4ccccc4C)n3)nc2c1 | 1% (active)
Cc1ccc2ccc3cc(C(=O)N4CCN(c5ccccc5F)CC4)nc3c2[nH]1 | 78%
CCc1ccc(OCC(=O)Nc2ccc3oc(-c4ccc(OC)cc4)nc3c2)cc1 | 79%
Cc1cc(C)cc(C(=O)N(Cc2nc(-c3ccc(Cl)cc3)no2)C(C)C)c1 | 17%
COc1ccc(Cl)cc1NC(=O)Cn1nc(C(F)(F)F)c2c1CCCC2 | 9% (active)
CCCCCSc1nc2sc3c(c2c(=O)n1-c1ccccc1)CCN(C(C)=O)C3 | 58%
CCCNC(=O)c1ccc2c(c1)nc(C)n2-c1cccc(C)c1 | 82%
O=C(Nc1nnc(S(=O)(=O)N2CCc3ccccc32)s1)c1ccccc1Cl | 23%
Cc1cc(C)cc(Nc2cc(C(=O)NCCCN(C)C3CCCCC3)c3ccccc3n2)c1 | 26% (active)
CCOc1ccc(Cn2c(=O)sc3ccccc32)cc1 | 72%
O=c1cc2nc(-c3ccccc3)nc(SCc3cccc(Br)c3)n2[nH]1 | 73%
Cc1nn(CCC(=O)NCc2ccc(Cl)cc2)c(=O)c2nn(-c3ccccc3)c(C)c12 | -3% (active)

SMILES | survival
CC(=O)Nc1ccc(NC(=O)c2ccc3c(c2)NC(=O)c2ccccc2S3)cc1 | 138%
CC(C)Oc1ccc(CNC(=O)c2cccc(NC(=O)N3CCSc4ncccc43)c2)cc1 | 79%
Cc1ccc(C(=O)c2oc3ccccc3c2NC(=O)Cc2ccccc2)cc1 | 53%
Cc1ccc2[nH]c(CSc3nnc(NC(=O)c4ccccc4C)s3)cc(=O)c2c1 | 72%
CSc1ncc(C(=O)NCc2cccc(C)c2)c(-c2ccccc2)n1 | 65%
CCOc1ccccc1NC(=O)Cn1c(=O)n(-c2ccccc2)c(=O)c2c1c1cc(C)ccc1n2C | 84%
CC(C)c1ccc(OC(=O)c2cc(-c3ccc4c(c3)OCCO4)on2)cc1 | 46%
CCCCNC(=O)CSc1nc2ccccc2nc1Cc1ccc(Cl)cc1 | 146%
Cc1nn(CCC(=O)Nc2cccc(C#N)c2)c(C)c1S(=O)(=O)N1CCC(C)CC1 | 69%
CC(=O)c1cc2c(cc1N/C(=N/S(=O)(=O)c1ccc(C)cc1)c1ccccc1)OCO2 | 88%
CC(C(=O)N(C(C)C)C(C)C)N1CCN(C)CC1 (centres undefined) | 93%
CCN1CCN(c2oc(-c3ccc(COc4ccc(OC)cc4)o3)nc2C#N)CC1 | 75%
CC(C)(C)c1ccc(C(=O)Nc2cc(-c3nc4ccccc4o3)ccc2Cl)cc1 | 2% (active)
Cc1ccc2oc(-c3ccc(NC(=O)c4cccc(F)c4)c(C)c3)nc2c1 | 100%
COc1cccc(NC(=O)c2c(C)nn(-c3cccc(C)c3)c2-n2cccc2)c1 | 0% (active)
CCOc1ccc(N2C(=O)c3n[nH]c(-c4cccs4)c3C2c2cccc(F)c2)cc1 (centres undefined) | 60%
COc1ccccc1NC(=O)Cn1nc2c3cc(F)ccc3n(Cc3cccc(C)c3)cc-2c1=O | -4% (active)
CCCCc1nn2c(=O)cc(COC(=O)c3ccccc3C)nc2s1 | 72%
Cc1ccc2nc(-c3ccc(Cl)c(NC(=O)c4ccc(Br)o4)c3)oc2c1 | 69%
COc1ccc(F)cc1S(=O)(=O)Nc1cccc(-c2ccc(N3CCC(C)CC3)nn2)c1 | 129%
CCOc1ccc(Nc2c(S(=O)(=O)c3ccccc3)cnc3ccccc23)cc1 | 38%
CCCc1ccc(-c2ccc(C(=O)Oc3ccc(Br)cc3)cc2)nc1 | 140%
